KB-V1 cytotox – KB-V1 MDR subline cytotoxicity | actives 3.4% (n = 400,000) | Potency, µM (highest dose often 46.1 µM), actives largely listed as cytotoxic | AID 1347076 | KB-V1 MDR cells viability, CellTiter-Glo, 72 h; note: % is set by controls: 0 for no effect and ±100 for the full control effect; nearly all actives have a fitted effect of over 60% in size
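Cytotoxicity toward P-gp-expressing KB-V1 cells was determined as loss of CellTiter-Glo luminescence after 72 h at 37 degrees C. Compounds were tested in quantitative HTS format across a concentration range, with curves fitted to normalized data.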
MCF10A rerep – induces DNA re-replication in MCF 10a normal breast cells. actives 2.9% (n = 350,000). MCF 10A DNA re-replication, Hoechst nuclear intensity, 48 h. Potency, µM (doses to about 46.1 µM), for inactives: top-dose activity, positive = re-replication, hits mostly activators. AID 624296; note: % of control where 0% means no effect; nearly all actives have a fitted effect of over 50% in size
KB-3-1 tox – KB-3-1 parental cell cytotoxicity; KB-3-1 viability, CellTiter-Glo ATP luminescence, 72 h; Potency, µM (highest dose often 46.1 µM), actives largely listed as cytotoxic; actives 1.4% (n = 400,000); AID 1347075; note: % is set by controls: 0 for no effect and ±100 for the full control effect; nearly all actives have a fitted effect of over 60% in size
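KB-3-1 parental drug-naive adenocarcinoma cells in DMEM/10% FBS, incubated 72 h at 37 C with pin-transferred compounds across a concentration series. Viability by CellTiter-Glo luminescence; concentration-response curves fitted after normalization.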
ELG1 DNA repair – blocks ELG1-dependent DNA repair in HEK293T cells | actives 2.3% (n = 330,000) | HEK293T ELG1-luciferase reporter, luminescence, 16 h; DNA damage induced by 5-fluorouridine | Potency, µM (series often up to 46.1 µM), for inactives: top-dose activity change, negative = inhibition, usual class: inhibitors | AID 504467; note: % is set by controls: 0 for no effect and ±100 for the full control effect; nearly all actives have a fitted effect of over 55% in size
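Cells (2,000 per well) received 5-fluorouridine plus test compound or DMSO and were incubated 16 hr at 37 °C, 5% CO2. Luciferase activity was read by luminescence 30 min after ONE-Glo addition; signal suppression marked inhibition of damage-induced ELG1 function.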
SW480 rereplic – DNA re-replication induction in SW480 cells; Potency, µM (top dose mostly 46.1 µM), inactives show at the top dose re-replication activation, most hits filed as activators; AID 624297; actives 1.8% (n = 340,000); SW480 DNA re-replication, Hoechst DNA content imaging, 48 h; note: % of control where 0% means no effect; nearly all actives have a fitted effect of over 55% in size
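Treated cells incubate 48 hr (37 C, 5% CO2), are stained 40 min with Hoechst, and nuclear fluorescence is enumerated; a rise in nuclei with high DNA signal marks re-replication.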
An asterisk follows results filed as active. Most compounds without a hit are left out; they make up all but 8.1% or so of the library. Calls come from the whole dose curve; as a rule, active = well fitted curve in the direction sought with a large enough effect; inconclusive = small, poorly fitted or top-dose-only effect, or another doubt; inactive = no such curve, though single readings can be large; an effect the other way counts as inactive or inconclusive. Potency is the fitted concentration of half-maximal effect.

How did CC[n+]1ccc(/C=C/c2c[nH]c3ccccc23)cc1 do in these assays?
KB-V1 cytotox: inactive; MCF10A rerep: inconclusive; KB-3-1 tox: 1.8µM*; ELG1 DNA repair: inconclusive; SW480 rereplic: inconclusive

Results for CN(C)CCCN(C(=O)c1ccc2c(c1)CCCC2)c1nc2cc3c(cc2s1)OCO3 ?
KB-V1 cytotox: inactive; MCF10A rerep: 16µM*; KB-3-1 tox: inconclusive; ELG1 DNA repair: -9%; SW480 rereplic: inconclusive

How did Cn1c(=O)c2c(nc(NCCc3ccccc3)n2Cc2ccc(F)cc2)n(C)c1=O do in these assays?
KB-V1 cytotox: 4.1µM*; MCF10A rerep: 26%; KB-3-1 tox: inconclusive; ELG1 DNA repair: 12µM*; SW480 rereplic: 7%

Results for CCOC(=O)c1c(NC(=O)CSc2nc3ccccc3[nH]2)sc2c1CC(C)(C)NC2(C)C ?
KB-V1 cytotox: inactive; MCF10A rerep: inconclusive; KB-3-1 tox: inconclusive; ELG1 DNA repair: inconclusive; SW480 rereplic: 16µM*

Results for C(=N\Nc1nn[nH]n1)/c1ccccc1 ?
KB-V1 cytotox: inactive; MCF10A rerep: 28%; KB-3-1 tox: inactive; ELG1 DNA repair: 9%; SW480 rereplic: inconclusive

How did CNC(=S)N/N=C/c1cccc(OCc2ccccc2F)c1 do in these assays?
KB-V1 cytotox: inconclusive; MCF10A rerep: 16%; KB-3-1 tox: inconclusive; ELG1 DNA repair: inconclusive; SW480 rereplic: -5%

How did C=CCn1c(O)c(N=NC(=S)Nc2cccc(OC)c2)c2ccccc21 do in these assays?
KB-V1 cytotox: inconclusive; MCF10A rerep: -33%; KB-3-1 tox: 2.3µM*; ELG1 DNA repair: 16%; SW480 rereplic: -1%

Results for COc1ccc2c(c1)c(C)cc[n+]2Cc1ccccc1 ?
KB-V1 cytotox: inactive; MCF10A rerep: 0%; KB-3-1 tox: 8.2µM*; ELG1 DNA repair: 15%; SW480 rereplic: -12%

What do the screens show for `O=C(Nc1ccc2oc(-c3ccccc3Cl)nc2c1)c1cncc(Br)c1`?
KB-V1 cytotox: 5.2µM*; MCF10A rerep: 16µM*; KB-3-1 tox: inconclusive; ELG1 DNA repair: inconclusive; SW480 rereplic: inconclusive

Results for CC(=O)Nc1ccc(NC(=O)c2ccc(Cl)c(S(=O)(=O)N3CCc4ccccc43)c2)cc1 ?
KB-V1 cytotox: inactive; MCF10A rerep: 6%; KB-3-1 tox: inactive; SW480 rereplic: -3%

How did CCOC(=O)c1c(C)[nH]c(C)c1C(=O)COC(=O)/C=C/c1ccc(OC)cc1 do in these assays?
KB-V1 cytotox: 13µM*; MCF10A rerep: 8%; KB-3-1 tox: inconclusive; ELG1 DNA repair: inconclusive; SW480 rereplic: 16µM*

Results for COc1cccc(C2=CC(=O)C[C@H](c3ccc4c(c3)OCO4)C2)c1OC ?
KB-V1 cytotox: inactive; MCF10A rerep: 28%; KB-3-1 tox: inactive; ELG1 DNA repair: inconclusive; SW480 rereplic: -7%

How did CCN(C(=O)CSc1nnc(-c2ccccc2Cl)n1N)c1c(N)n(Cc2ccccc2)c(=O)[nH]c1=O do in these assays?
KB-V1 cytotox: inactive; MCF10A rerep: -3%; KB-3-1 tox: inactive; SW480 rereplic: -6%

How did CCn1nc(-c2ccc(C)cc2)nc2c(=O)n(C)c(=O)nc1-2 do in these assays?
KB-V1 cytotox: inactive; KB-3-1 tox: inactive

How did FC(F)(F)c1nnc(Nc2ccc(Cl)cc2)s1 do in these assays?
KB-V1 cytotox: inconclusive; MCF10A rerep: inconclusive; KB-3-1 tox: inactive; ELG1 DNA repair: 10µM*; SW480 rereplic: -80%

How did COc1ccccc1OCCNC(=O)CCC(=O)N1CCOCC1 do in these assays?
KB-V1 cytotox: inconclusive; MCF10A rerep: 0%; KB-3-1 tox: inactive; ELG1 DNA repair: -4%; SW480 rereplic: 7%

How did O=C(Nc1ccc(C(=O)OC[C@@H]2CCCN3CCCC[C@H]23)cc1)c1cccc(Br)c1 do in these assays?
KB-V1 cytotox: inactive; MCF10A rerep: 23µM*; KB-3-1 tox: inactive; ELG1 DNA repair: 1%; SW480 rereplic: -5%

What do the screens show for `COc1cc(N2C(=O)C=CC2=O)ccc1N1C(=O)C=CC1=O`?
KB-V1 cytotox: inconclusive; MCF10A rerep: 6.5µM*; KB-3-1 tox: 18µM*; SW480 rereplic: 13µM*

Results for Cc1ccc(S(=O)(=O)N(C)C)cc1NC(=O)CSc1nc2ccccc2[nH]1 ?
KB-V1 cytotox: 15µM*; MCF10A rerep: inconclusive; KB-3-1 tox: inactive; ELG1 DNA repair: -23%; SW480 rereplic: -13%

What do the screens show for `Cc1ccc(-c2[nH]ncc2CNCc2ccc(CN(C)C)cc2)cc1`?
KB-V1 cytotox: inactive; KB-3-1 tox: inactive

Results for CC(C)C(NC(=O)OCc1ccccc1)C(=O)OCC(=O)N1CCCCC1 (stereo unspecified) ?
KB-V1 cytotox: inconclusive; MCF10A rerep: 6%; KB-3-1 tox: inactive; ELG1 DNA repair: inconclusive; SW480 rereplic: -3%

What do the screens show for `Cc1nc(SCc2nc3ccc(C(=O)c4ccccc4)cc3[nH]2)c2oc3ccccc3c2n1`?
KB-V1 cytotox: inactive; MCF10A rerep: inconclusive; KB-3-1 tox: inactive; ELG1 DNA repair: 4.6µM*; SW480 rereplic: 5%

Results for CC(=O)OC[C@H]1O[C@@H](Oc2cc3ccc(=O)oc3cc2OC(C)=O)[C@H](OC(C)=O)[C@@H](OC(C)=O)[C@@H]1OC(C)=O ?
KB-V1 cytotox: inactive; MCF10A rerep: -65%; KB-3-1 tox: inactive; SW480 rereplic: 21µM*

Results for COc1ccc(N=C2SC(CC(=O)Nc3ccccc3)C(=O)N2Cc2ccco2)cc1 (stereo unspecified) ?
KB-V1 cytotox: inactive; MCF10A rerep: 13%; KB-3-1 tox: inactive; ELG1 DNA repair: inconclusive; SW480 rereplic: 10%

How did COc1ccc(C2N=C(Nc3nc4ccccc4o3)NC3=C2C(=O)CC(C)(C)C3)cc1 (stereo unspecified) do in these assays?
KB-V1 cytotox: inactive; KB-3-1 tox: inconclusive

How did CC(C)CCOc1ccc(CC(=O)NO)cc1 do in these assays?
KB-V1 cytotox: inactive; KB-3-1 tox: inactive

What do the screens show for `COCc1c(C(=O)N2CCN(S(=O)(=O)c3ccccc3Cl)CC2)oc2ccccc12`?
KB-V1 cytotox: inactive; MCF10A rerep: 1%; KB-3-1 tox: inactive; ELG1 DNA repair: 10µM*; SW480 rereplic: 1%

How did Cc1cc(F)cc(-c2cc(C(=O)NCc3ccco3)[nH]n2)c1 do in these assays?
KB-V1 cytotox: inactive; KB-3-1 tox: inactive

How did O=[N+]([O-])c1cc(Cl)ccc1N1CCN(c2cccc(C(F)(F)F)c2)CC1 do in these assays?
KB-V1 cytotox: inconclusive; MCF10A rerep: inconclusive; KB-3-1 tox: inactive; ELG1 DNA repair: -5%; SW480 rereplic: 1%

Assay outcomes deposited in PubChem BioAssay by National Center for Advancing Translational Sciences (NCATS).
